High-throughput results deposited in PubChem by Broad Institute.
Many of the other results were omitted from the sample, so hits are more common in it than they were.
DUX4 txn inh – inhibitors of DUX4-driven ZSCAN4 reporter expression, primary screen, 293T cells, Gaussia and Italica luciferase | 293T-iDUX4 ZSCAN4-Gaussia luciferase reporter, 24 h; hits give low values | actives 0.8% (n = 37,000) | AID 1224904, 2016 | activity change, negative = inhibition, % (test concentration not listed);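 active means mean inhibition of at least 10% in the main channel, exceeding the control channel by a set limit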;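 further: 0% = median of neutral control wells and -100% = median of positive control wells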
Numbers without * were called inactive; ! = a repeat was not active.

SMILES	DUX4 txn inh
COc1ccccc1C#Cc1ccc2c(c1)[C@@H]1NCC[C@@H]1[C@H](CO)N2	-23*
C[C@@H]1CN([C@@H](C)CO)C(=O)c2ccccc2-c2ccccc2CO[C@H]1CN(C)Cc1ccccc1C(F)(F)F	-7
CC(C)C#Cc1ccc([C@@H]2[C@@H](CO)N3CCCCN(C(=O)c4ccc(F)cc4)C[C@H]23)cc1	0
C/C=C/c1ccc(C2[C@H]3CNC[C@@H]2N3Cc2nccs2)cc1 (some centres not stated)	9
O=C(Nc1cccc(F)c1)N1CC(=O)N2[C@H](CO)[C@@H](c3ccc(C#CCC4CCCC4)cc3)[C@@H]2C1	-2
O=C(Nc1ccccc1F)N1CCCCN2[C@H](CO)[C@@H](c3ccc(C#Cc4cccnc4)cc3)[C@H]2C1	-3
CCS(=O)(=O)N1CC(=O)N2[C@H](CO)[C@@H](c3ccc(-c4ccccc4C)cc3)[C@@H]2C1	-6
C/C=C/c1ccc(C2[C@H]3CNC[C@@H]2N3Cc2ccc3c(c2)OCO3)cc1 (some centres not stated)	9
O=C(C[C@H]1C[C@H]2c3cc(NC(=O)Cc4ccncc4)ccc3O[C@H]2[C@H](CO)O1)NCc1cccc(F)c1	-30*
c1cncc(CN2C[C@@H]3N[C@H](C2)C3c2ccc(-c3cccnc3)cc2)c1 (some centres not stated)	-3
O=C(C[C@H]1CC[C@H](NC(=O)Nc2ccccc2F)[C@@H](CO)O1)NCc1ccc(Cl)cc1	0
CCCC#Cc1ccc([C@@H]2[C@H](CO)N3CCCCN(S(=O)(=O)Cc4ccccc4)C[C@@H]23)cc1	-9
O=C(NCC1CC1)[C@H]1[C@H](CO)[C@H]2Cn3c(cccc3=O)[C@@H]1N2CCc1ccccc1	3
O=C(C[C@@H]1C[C@@H]2c3cc(NC(=O)c4cccnc4)ccc3O[C@@H]2[C@H](CO)O1)NCCN1CCCCC1	5
CO[C@H]1CN(C)C(=O)c2ccc(NC(=O)C3CCOCC3)cc2OC[C@@H](C)N(C(=O)c2ccccc2)C[C@@H]1C	3
CC(C)CC#Cc1ccc([C@@H]2[C@@H](CO)N3CCCCN(S(=O)(=O)Cc4ccccc4)C[C@@H]23)cc1	-14*
CO[C@@H](CN(C)Cc1nccs1)[C@@H](C)CN([C@@H](C)CO)S(=O)(=O)c1ccc(C)cc1	5
O=S(=O)(c1ccccc1)N1CCCCN2[C@H](CO)[C@H](c3ccc(C#CC4CCCC4)cc3)[C@H]2C1	-19*
CNC(=O)C[C@@H]1CC[C@H]2[C@H](COc3ccc(NC(=O)NC(C)C)cc3C(=O)N2C)O1	-4
CO[C@@H]1CN(C)C(=O)c2ccc(NS(C)(=O)=O)cc2OC[C@@H](C)N(Cc2ccccc2)C[C@H]1C	5
C[C@@H]1CN([C@H](C)CO)S(=O)(=O)c2ccc(Br)cc2O[C@@H]1CN(C)C(=O)C1CC1	2
O=C(C[C@@H]1C[C@H]2c3cc(NC(=O)Nc4ccccc4F)ccc3O[C@H]2[C@@H](CO)O1)NCc1ccc(Oc2ccccc2)cc1	-9
O=C(Cc1ccncc1)N1C[C@@H]2N[C@H](C1)C2c1ccc(-c2ccccc2)cc1 (some centres not stated)	-3
C[C@H]1CN([C@@H](C)CO)C(=O)CCCn2cc(nn2)CO[C@H]1CN(C)S(=O)(=O)c1ccc(C#N)cc1	-4
CC(=O)N1CC(=O)N2[C@H](CO)[C@@H](c3ccc(C#Cc4cccnc4)cc3)[C@@H]2C1	-4
SMILES	DUX4 txn inh
COc1ccc2c3c(n(C)c2c1)[C@@H](CO)N(C(=O)c1cccnc1)CC31CCN(C)CC1	1
CCNC(=O)[C@@H]1[C@@H](CO)[C@@H]2Cn3c(ccc(-c4ccccc4)c3=O)[C@@H]2N1C(=O)C1CC1	2
CC(C)CC#Cc1ccc([C@H]2[C@@H](CO)N3CCCCN(S(=O)(=O)Cc4ccccc4)C[C@H]23)cc1	-14*
CC(=O)N1[C@@H](CO)[C@H](c2ccccc2)C12CN(C(=O)Nc1ccccc1F)C2	10
O=C(C[C@H]1C[C@H]2c3cc(NC(=O)c4ccc5c(c4)OCO5)ccc3O[C@H]2[C@H](CO)O1)NCC(F)(F)F	-1
COc1ccccc1-c1ccc([C@H]2[C@@H](CO)N3CCCCN(C(=O)NC4CCCC4)C[C@H]23)cc1	-23*
C[C@H](CO)N1C[C@H](C)[C@@H](CN(C)S(=O)(=O)c2ccc(F)cc2)OCc2ccccc2-c2c(n(C)c3ccccc23)C1=O	-3
CCC(=O)N1CCCCN2[C@@H](CO)[C@@H](c3ccc(-c4cccc(C#N)c4)cc3)[C@@H]2C1	15
O=C(C[C@@H]1CC[C@H]2[C@@H](COC[C@H](O)CN2C(=O)c2ccncc2)O1)NCc1ccc(-c2ccccc2)cc1	7
COc1ccc2c3c([nH]c2c1)[C@@H](CO)N(Cc1ccncc1)CC31CN(C(=O)c2cccnc2)C1	18
CC(=O)N1CC2(C1)[C@H](c1ccccc1)[C@H](CO)N2C(=O)c1ccncc1	11
CC(C)NC(=O)N1CC[C@H]2[C@@H]1c1cc(C#Cc3cccnc3)ccc1N(C)[C@H]2CO	5
Cc1nn(C)cc1NC(=O)C[C@@H]1CC[C@@H]2[C@@H](COc3ccc(NC(=O)Nc4cccc(Cl)c4)cc3C(=O)N2C)O1	0
COc1ccc(NC(=O)Nc2cccc3c2O[C@@H](CN(C)S(=O)(=O)c2cccs2)[C@H](C)CN([C@@H](C)CO)C3=O)cc1	-3
COc1cccc(S(=O)(=O)N2CCCCN3[C@@H](CO)[C@@H](c4ccc(C#CCC(C)C)cc4)[C@@H]3C2)c1	-30*
O=C(c1cccc(F)c1)N1CC[C@@H]2[C@H]1c1cc(-c3cccc(F)c3)ccc1N[C@@H]2CO	2
C[C@H](CO)N1C[C@H](C)[C@H](CN(C)S(=O)(=O)CC(F)(F)F)OCc2ccccc2-c2c(n(C)c3ccccc23)C1=O	-33*
O=C(C[C@@H]1C[C@H]2c3cc(NC(=O)Nc4ccc(C(F)(F)F)cc4)ccc3O[C@H]2[C@H](CO)O1)NCc1ccc(Cl)cc1	-37*
C[C@@H]1CN([C@H](C)CO)C(=O)c2ccccc2-c2ccccc2CO[C@H]1CN(C)S(=O)(=O)c1cccc(F)c1	2
CN1c2ccc(-c3cccc(F)c3)cc2[C@H]2[C@H](CCN2C(=O)c2ccncc2)[C@@H]1CO	-1
CCCN1[C@@H]2c3ccc(-c4cccc(F)c4)c(=O)n3C[C@@H]2[C@@H](CO)[C@@H]1C(=O)N(C)C	-1
CCCC(=O)N1CC2(C1)CN(C(=O)C1CCCCC1)[C@H](CO)c1[nH]c3cc(OC)ccc3c12	5
CC(=O)N1CC(=O)N2[C@H](CO)[C@H](c3ccc(C#Cc4cccnc4)cc3)[C@@H]2C1	-11*
COc1ccc(NC(=O)Nc2ccc3c(c2)C(=O)N([C@H](C)CO)C[C@@H](C)[C@@H](CN(C)Cc2ccncc2)OCCCC[C@@H](C)O3)cc1	-2
C[C@@H]1CN([C@@H](C)CO)C(=O)c2ccccc2-c2ccccc2CO[C@H]1CN(C)Cc1cccc(C(=O)O)c1	2
C[C@H]1CN([C@@H](C)CO)C(=O)CCCn2nncc2CO[C@H]1CN(C)Cc1ccc(O)cc1	0
CCCC#Cc1ccc([C@H]2[C@H]3CN(S(=O)(=O)Cc4ccccc4)CCCCN3[C@H]2CO)cc1	11
